Compound activity: PubChem, several laboratories
Only some compounds are listed: those with a hit (about 1.9% of all), similar ones and a draw of the others.
SSB-PriA inh = K. pneumoniae PriA-SSBct interaction inhibition; AlphaScreen SSBct-PriA binding, biotinylated peptide; inhibition, % at 33 µM; 0.6% of 430,000 active; in the data active means inhibition mostly above about 37%, no sharp cut-off; inactive means mostly below about 20%
RecA splice inh = inhibitors of M. tuberculosis RecA intein splicing; cell-free RecA intein splicing, fluorescence; inhibition, % (concentration not given with the values); 0.75% of 290,000 active; AID 2221; in the data active means inhibition above about 30%
Target sequence (P9WHJ3 whole entry, looked up, canonical isoform): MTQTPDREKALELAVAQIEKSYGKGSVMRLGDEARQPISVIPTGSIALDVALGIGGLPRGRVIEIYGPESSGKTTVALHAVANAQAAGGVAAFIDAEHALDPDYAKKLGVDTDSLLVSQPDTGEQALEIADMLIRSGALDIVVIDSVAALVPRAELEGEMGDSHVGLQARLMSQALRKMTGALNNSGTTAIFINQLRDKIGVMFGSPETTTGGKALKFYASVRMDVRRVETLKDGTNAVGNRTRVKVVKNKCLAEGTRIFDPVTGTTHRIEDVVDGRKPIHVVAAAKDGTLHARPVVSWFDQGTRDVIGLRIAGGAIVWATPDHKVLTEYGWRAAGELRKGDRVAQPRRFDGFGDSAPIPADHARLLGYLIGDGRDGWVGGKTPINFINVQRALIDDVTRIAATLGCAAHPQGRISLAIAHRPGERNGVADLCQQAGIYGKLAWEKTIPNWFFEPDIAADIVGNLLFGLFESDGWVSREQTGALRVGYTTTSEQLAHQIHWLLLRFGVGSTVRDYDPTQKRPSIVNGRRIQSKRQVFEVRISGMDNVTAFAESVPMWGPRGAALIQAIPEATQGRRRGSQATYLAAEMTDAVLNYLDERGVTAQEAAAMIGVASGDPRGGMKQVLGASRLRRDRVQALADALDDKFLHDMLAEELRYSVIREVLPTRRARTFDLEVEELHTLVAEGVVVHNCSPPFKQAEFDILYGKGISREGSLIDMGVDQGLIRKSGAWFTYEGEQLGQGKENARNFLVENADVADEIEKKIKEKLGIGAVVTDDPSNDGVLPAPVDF
PrPC surface inh = reduces human prion protein on the cell surface. P04156. inhibition, % at 13.8 µM. 0.43% of 370,000 active. cell surface PrPC, TR-FRET read-out. AID 720596; in the data active means inhibition above about 24%
BJeLR viability = kills HRASV12-expressing BJeLR cells; 0.17% of 300,000 active; BJeLR (HRASV12) viability, CellTiter-Glo ATP luminescence, 48 h; inhibition, % (concentration not given with the values); in the data active means inhibition above about 50%
PfHsp40 rescue = compounds rescuing yeast from Plasmodium falciparum HSP40 toxicity; growth rescue, % at 12.5 µM; S. cerevisiae expressing PfHsp40, growth rescue, ATP luminescence; AID 504582; 0.68% of 340,000 active; in the data active means growth rescue above about 28%, passing the limit was not always enough;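 further: yeast W303a lacking pdr1 and pdr3 grown in galactose medium; growth measured after three days at 30 °C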
PrP 5UTR inh = inhibition of PrP 5' UTR reporter expression | inhibition, % (test concentration not listed) | 0.35% of 340,000 active | cell-based PrP 5' UTR mRNA reporter, plate reader | AID 488862; in the data active means inhibition above about 52%
PrPC confirm = confirmation of inhibitors of cell surface human prion protein | shares compounds with PrPC surface inh | cell surface PrPC level, TR-FRET | inhibition, % at 13.8 µM | 65% of 1,500 active | AID 743200; in the data active means inhibition above about 25%
LD9 tox = LD9 cell cytotoxicity, PrPc inhibitor counter-screen; LD9 cells cytotoxicity, luminescence viability; inhibition, % at 13.8 µM; 29% of 1,500 active; shares compounds with PrPC surface inh; in the data active means inhibition above about 9.5%
A number is an active result; i = inactive; ? = inconclusive; nt = no result given.

SMILES	SSB-PriA inh	RecA splice inh	PrPC surface inh	BJeLR viability	PfHsp40 rescue	PrP 5UTR inh	PrPC confirm	LD9 tox
CCOC(=O)C1CCCN(C(=S)Nc2ccc(OC(F)F)cc2)C1 (stereo unspecified)	i	nt	nt	nt	nt	nt	nt	nt
O=C(OCCC12CC3CC(CC(C3)C1)C2)c1ccc(NCc2cc(O)ccc2O)cc1	i	nt	28	nt	i	i	45	72
CCOc1ccc(NC(=O)C(=O)NCc2ccncc2)cc1	i	i	i	i	i	i	nt	nt
O=[N+]([O-])c1cc([N+](=O)[O-])c(Oc2cccc3c2CCCC3)cc1NN1CCCCC1	i	nt	i	nt	i	i	nt	nt
CCOCc1nc(N)nc(N)c1-c1cccc(Cl)c1	nt	nt	26	nt	nt	nt	i	i
COc1ccc(C)cc1NC(=O)C(=O)NCC1CCN(C(C)C)CC1	i	nt	nt	nt	nt	nt	nt	nt
O=C(NN=Cc1ccc(O)c([N+](=O)[O-])c1)C1CC1(c1ccccc1)c1ccccc1 (stereo unspecified)	i	nt	nt	nt	nt	nt	nt	nt
COC(=O)c1cccc(Nc2c3c(nc4ccccc24)CCC3)c1	i	i	29	i	i	i	30	12
Cc1cccc(Cn2cc(C=O)c3ccccc32)c1	i	i	i	i	i	i	nt	nt
O[C@@H]1[C@@H](O)C=C2CCN3Cc4cc5c(cc4[C@H]1C23)OCO5 (stereo partly specified)	i	nt	89	nt	i	i	92	28
O=C(OCC12CC3CC(CC(C3)C1)C2)c1ccc(NCc2cc(O)ccc2O)cc1	i	nt	25	nt	i	i	26	22
CCN(CC)S(=O)(=O)c1cccc(-c2nn(-c3ccccc3)cc2/C=C(\C#N)C(=O)NCc2ccco2)c1	i	i	i	i	i	i	nt	nt
C=CCOC(=O)C1=C(C)NC(SCC(=O)N(CC)CC)=C(C#N)C1c1ccccc1 (stereo unspecified)	i	i	28.9	i	i	i	35.4	i
O=C(O)C1CC1(c1ccccc1)c1ccccc1 (stereo unspecified)	i	i	i	i	i	i	nt	nt
CCOc1cc(/C=C/C(=O)c2ccc(O)cc2)ccc1OCC(=O)N(C)C	i	i	i	i	i	i	nt	nt
O=C(NCCOc1ccc(F)cc1)c1cc(N2CCCC2)ncn1	i	nt	nt	nt	nt	nt	nt	nt
Cc1cc(C)n2c(-c3ccccc3Cl)nnc2n1	i	i	25	i	i	i	i	i
CC(=O)Oc1ccc(-c2ccc(C(=O)Nc3cccc(S(=O)(=O)N4CCOCC4)c3)cc2)cc1	i	i	25	i	i	i	i	i
COCCOC(=O)c1[nH]c2c(c1C)C(=O)CC(c1ccco1)C2 (stereo unspecified)	i	i	i	i	i	i	nt	nt
O=C(Nc1nc2c(s1)CN(C(=O)CSc1ccc(F)cc1)CC2)c1ccoc1	i	nt	nt	nt	nt	nt	nt	nt
Cc1nc2ccccc2c2oc(C(=O)N3CCN(C4CCCCC4)CC3)cc12	i	i	26	i	i	i	i	15
COc1cc(C(=O)NNC(=O)c2cc(-c3ccccc3)n[nH]2)cc(OC)c1C	i	nt	26	nt	i	i	i	i
CCOC(=O)c1ccc(NC(=O)Cn2nc3ccc(SC(C)(C)C)nn3c2=O)cc1	i	nt	nt	nt	nt	nt	nt	nt
Cc1ccc(C2C(C#N)=C(N)SC(N)=C2C#N)cc1	i	nt	91	nt	i	i	86	i
c1ccc(-c2nnc(NC3=NCCC3)o2)cc1	i	i	i	i	i	i	nt	nt
SMILES	SSB-PriA inh	RecA splice inh	PrPC surface inh	BJeLR viability	PfHsp40 rescue	PrP 5UTR inh	PrPC confirm	LD9 tox
O=C(Nc1oc2ccccc2c(=O)c1-c1ccc2c(c1)OCO2)c1ccco1	nt	nt	33.5	nt	nt	nt	28.0	i
Cc1ccccc1N1C(=O)C[C@H](N2CCN(c3ccccc3)CC2)C1=O	i	nt	nt	nt	nt	nt	nt	nt
Cc1sc2ncnc(Sc3ccccc3C(=O)Nc3ccc(Br)cc3)c2c1C	i	i	25	i	i	i	31	i
CCOC(=O)c1ccc(NC(=O)Cn2nc(-c3ccccn3)n(C)c2=O)cc1	i	nt	nt	nt	nt	nt	nt	nt
ON=C(c1ccc(Cl)cc1Cl)c1ncc(C(F)(F)F)cc1Cl	i	nt	nt	nt	nt	nt	nt	nt
COc1cc(/C=C/C(=O)OCC(=O)Nc2ccc3c(c2)OCCO3)ccc1O	i	i	i	i	i	i	nt	nt
COc1ccc(NC(=O)Cc2ccccc2)cn1	i	i	i	i	i	i	nt	nt
COc1cccc(NC(=O)CCSc2ccc3ccccc3n2)c1	i	i	68	i	i	i	84	i
CCOC(=O)c1c(NC(=O)COc2ccccc2C#N)sc2c1CC(C)(C)NC2(C)C	i	i	117	i	i	i	104	31
S=c1nc(C2CCCCC2)[nH]c2ccccc12	i	i	32	i	i	i	38	i
COc1ccc(NC(=O)CCSc2ccc(C)cc2)cc1	i	i	i	i	i	i	nt	nt
c1ccc(-c2ccc(CNc3nc(-c4ccccn4)nnc3-c3ccccc3)cc2)cc1	nt	nt	29	nt	nt	nt	37	28
O=C(CSc1ccc(NC(=O)c2ccco2)nn1)Nc1nccs1	i	nt	nt	nt	nt	nt	nt	nt
Oc1ccc(CNc2ccccc2Br)c2cccnc12	i	nt	i	nt	nt	nt	nt	nt
COC(=O)Cc1c(C)c2ccc(OCC(=O)N3CCC(C)CC3)c(C)c2oc1=O	i	i	28	i	i	i	40	i
Cc1ccc(CSCC2Nc3ccc(C(=O)N4CCN(c5cccc(C)c5)C(C)C4)cc3NC2=O)cc1 (stereo unspecified)	nt	i	nt	i	nt	nt	nt	nt
CCC(=O)N1CCc2cc(Br)cc(S(=O)(=O)N(C)c3ccc(OC)cc3OC)c21	i	i	30	i	i	i	i	i
Cc1cccc(NNC(=O)C(=O)NNc2cccc(C)c2)c1	i	i	29	i	i	i	i	i
CC(=O)c1c(C)oc2ccc(O)cc12	i	nt	nt	nt	nt	nt	nt	nt
COc1ccc(Cl)cc1C(=O)OCC(=O)Nc1cccnc1Cl	i	nt	i	nt	i	i	nt	nt
Cc1ccc(S(=O)(=O)N2CCN(CC(O)c3ccccc3)CC2)cc1C (stereo unspecified)	i	i	57	i	i	i	i	i
C=Cc1cc2c(cc1O)CCC1C2CCC2(C)C(O)CCC12 (stereo unspecified)	i	nt	29	nt	?	i	i	i
Cc1nc(SCC(=O)NNC(=O)c2ccc(F)cc2)c2ccccc2n1	i	nt	82	nt	i	i	100	i
O=C(Nc1nc2c(s1)CCC[C@H]2C(=O)NCCC1=CCCCC1)c1ccccc1	i	nt	nt	nt	nt	nt	nt	nt
CN1CCN(C2CCN(Cc3ccc(O)c4ncccc34)CC2)CC1	55.9	nt	34.3	nt	i	i	i	i
CC(=O)c1sc2c(c1OC(=O)c1ccc(Cl)cc1)c(=O)n(-c1ccccc1)c(=S)n2-c1ccccc1	i	nt	i	nt	i	i	nt	nt
O=C(Nc1ccn(Cc2ccccc2F)n1)c1ccc(COc2ccc(Br)cc2)cc1	i	i	32	i	i	i	i	i
CCc1ccc(/C=C2\SC(=S)N(CCCC(=O)NCCCN3CCOCC3)C2=O)cc1	nt	nt	i	nt	nt	nt	nt	nt
